The record followed here is publication PMC5540273 (PLoS ONE, 2017).

“And” between values parts separate entries of the source, which are not always exact repeats. Identical values can stand only once. Like-named read-outs stand apart in the source and are kept apart here.

One assay deals with ROCK1. The note with it: n = 1.
For the next assay, the system named is ROCK2. The note with it: n = 1.
For another assay, the system named is ROS1. The note with it: n = 1.
Assay [1] relates to RPS6KA4(Kin.Dom.1-N-terminal). The note with it: n = 1.
Assay [2] has as its system RPS6KA4(Kin.Dom.2-C-terminal). The settings on record: concentration: 1 μM, replicates: in singlicate; n = 1.
For assay [3], the system named is RPS6KA5(Kin.Dom.1-N-terminal). The note with it: n = 1.
The subject of assay [4] is RPS6KA5(Kin.Dom.2-C-terminal). The note with it: n = 1.
The subject of assay [5] is T1, RSK1(Kin.Dom.1-N-terminal).
T1 construct: gene RPS6KA1
The note with it: n = 1.

Assay [6] concerns T2, RSK1(Kin.Dom.2-C-terminal).
T2 construct: gene RPS6KA1
The settings on record: n = 1.

The test system of assay [7] is T3, RSK2(Kin.Dom.1-N-terminal).
T3 construct: gene RPS6KA3
The settings on record: n = 1.

The mark [8] stands for this setting: concentration: 1 μM, replicates: in singlicate.
Where [9] appears, read: concentration: 1 μM,replicates: in singlicate, 1 µM.
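Further: KINOMEscan kinase panel screen.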

Consider `Cc1cccc(-c2nc(Nc3ccc4[nH]ncc4c3)c3ccccc3n2)n1` [GW857175], for which the “%Inh” value with ROCK1 (setting [8]) was found to be 29%; in the assay on ROCK2 (setting [8]) it was 52%; with ROS1 (setting [8]), 17%; in assay [1] (setting [8]), 0%; in assay [2], 33%; in assay [3] (setting [8]), 0%. The “%Inh” value in assay [4] (setting [8]) is on record as 5%; in assay [5] (setting [8]), 15%; in [6] (setting [8]), 50%; in [7] (setting [8]), 18%.
`Cc1ccc(NC(=O)Nc2cc(C(C)(C)C)nn2-c2ccccc2)cc1` [GSK1014915]: the “%Inh” value worked out at 15% in the assay with ROCK1 (setting [8]); 0% with ROCK2 (setting [8]); 9% in the assay on ROS1 (setting [8]); 9% in [1] (setting [8]); 0% in assay [2]; 25% in assay [3] (setting [8]). The “%Inh” value in [4] (setting [8]) is listed as 38%; in [5] (setting [8]), 16%; in [6] (setting [8]), 1%; in [7] (setting [8]), 19%.
As for `CSc1nn2c(=O)cc(N3CCOCC3)nc2n1Cc1cccc(C(F)(F)F)c1C` [GSK2363608], the “%Inh” value with ROCK1 (setting [9]) is 98.3% and 17%; in the assay on ROCK2 (setting [9]), 98.9% and 0%; with ROS1 (setting [9]) it was 14% and 0%; in assay [1] (setting [9]), 28% and 0%; in assay [2] it was 0%; in [3] (setting [9]) it was 12% and 0%. Also, the “%Inh” value was 19% and 9% in assay [4] (setting [9]); 20% and 10% in assay [5] (setting [9]); 1% and 0% in [6] (setting [9]); 9% and 2% in assay [7] (setting [9]).
Take `Fc1cccc(COc2nnc(-c3ccc4c(c3)CCO4)o2)c1`: the “%Inh” value is 0% with ROCK1 (setting [8]); 0% in the assay on ROCK2 (setting [8]); 0% with ROS1 (setting [8]); 0% in assay [1] (setting [8]); 30% in assay [2]; 0% in [3] (setting [8]). In addition, the “%Inh” value in assay [4] (setting [8]) is listed as 9%; in assay [5] (setting [8]), 0%; in assay [6] (setting [8]), 43%; in [7] (setting [8]), 0%.
For the molecule `Cn1ccc2ncnc(Oc3cccc(C(=O)Nc4ccccc4)c3)c21`, the “%Inh” value is 0% in the assay on ROCK1 (setting [8]); 16% in the assay with ROCK2 (setting [8]); 4% with ROS1 (setting [8]); 0% in assay [1] (setting [8]); 18% in [2]; 19% in assay [3] (setting [8]). For the same molecule, the “%Inh” value is given as 0% in [4] (setting [8]), 0% in assay [5] (setting [8]), 9% in assay [6] (setting [8]) and 0% in assay [7] (setting [8]).
Turning to `O=C(O)COc1ncnc2cc(-c3ccc4[nH]ncc4c3)sc12`, the “%Inh” value in the assay on ROCK1 (setting [8]) is 27%; in the assay with ROCK2 (setting [8]), 61%; in the assay with ROS1 (setting [8]) it was 3%; in assay [1] (setting [8]), 15%; in assay [2], 17%; in assay [3] (setting [8]), 0%. For the same molecule, the “%Inh” value in assay [4] (setting [8]) is recorded as 0%; in [5] (setting [8]), 21%; in assay [6] (setting [8]), 34%; in assay [7] (setting [8]), 13%.
For `Cc1csc(-c2nc(Nc3ccncc3)c3ccccc3n2)n1` [GW869640], the “%Inh” value in the assay with ROCK1 (setting [8]) turned out to be 65%; with ROCK2 (setting [8]), 18%; in the assay with ROS1 (setting [8]), 22%; in assay [1] (setting [8]) it was 52%; in assay [2], 17%; in assay [3] (setting [8]), 13%. The “%Inh” value in assay [4] (setting [8]) came out at 16%; in [5] (setting [8]) it was 0%; in assay [6] (setting [8]) it was 22%; in [7] (setting [8]), 42%.
On to `Cc1c(O)cccc1Nc1ccnc2ccc(C(F)(F)F)cc12.Cl` [GW466413], for which the “%Inh” value was 10% with ROCK1 (setting [8]); 20% in the assay with ROCK2 (setting [8]); 3% in the assay with ROS1 (setting [8]); 17% in [1] (setting [8]); 0% in assay [2]; 32% in assay [3] (setting [8]). Further, the “%Inh” value in [4] (setting [8]) is recorded as 0%; in [5] (setting [8]), 0%; in assay [6] (setting [8]) it was 2%; in assay [7] (setting [8]) it was 0%.
For the molecule `C[C@@H]1CCCCN1c1cc(-c2ccc3c(N)n[nH]c3c2)nc(N)n1` [GSK2258759], the “%Inh” value with ROCK1 (setting [8]) worked out at 0%; with ROCK2 (setting [8]) it was 0%; in the assay with ROS1 (setting [8]), 5%; in assay [1] (setting [8]), 4%; in [2], 0%; in assay [3] (setting [8]) it was 14%. The “%Inh” value in [4] (setting [8]) came to 10%; in assay [5] (setting [8]), 5%; in assay [6] (setting [8]), 14%; in assay [7] (setting [8]) it was 0%.
Regarding `O=C(Nc1ccccc1)Nc1cccc(Oc2ccc3nccn3n2)c1`, the “%Inh” value was 0% in the assay with ROCK1 (setting [8]); 0% in the assay with ROCK2 (setting [8]); 0% in the assay on ROS1 (setting [8]); 43% in [1] (setting [8]); 0% in assay [2]; 0% in [3] (setting [8]). The “%Inh” value in assay [4] (setting [8]), in assay [5] (setting [8]), in assay [6] (setting [8]) and in assay [7] (setting [8]) was 0% throughout.
Consider `COc1ccccc1-c1ccc2c(NC(=O)C3CC3)n[nH]c2n1` [SB-711239], for which the “%Inh” value is listed as 23% with ROCK1 (setting [8]); 6% with ROCK2 (setting [8]); 10% in the assay on ROS1 (setting [8]); 9% in assay [1] (setting [8]); 0% in assay [2]; 13% in [3] (setting [8]). Further, the “%Inh” value came out at 12% in assay [4] (setting [8]), 11% in assay [5] (setting [8]), 0% in assay [6] (setting [8]) and 0% in [7] (setting [8]).
Turning to `CCn1c(-c2ccccn2)nc2cnccc21` [SB-736398], the “%Inh” value is 14% with ROCK1 (setting [8]); 30% with ROCK2 (setting [8]); 0% with ROS1 (setting [8]); 13% in [1] (setting [8]); 0% in assay [2]; 15% in [3] (setting [8]). Also, the “%Inh” value in assay [4] (setting [8]) stood at 0%; in [5] (setting [8]), 65%; in assay [6] (setting [8]), 0%; in assay [7] (setting [8]) it was 15%.
For the molecule `Cc1ccc(NC(=O)Nc2cccc(Cl)c2)cc1-c1ccc(C(=O)Nc2ccncc2)cc1` [GSK1398468], the “%Inh” value was 0% in the assay on ROCK1 (setting [8]); 13% in the assay on ROCK2 (setting [8]); 0% in the assay on ROS1 (setting [8]); 24% in assay [1] (setting [8]); 0% in assay [2]; 10% in assay [3] (setting [8]). Besides, the “%Inh” value came to 39% in assay [4] (setting [8]), 23% in assay [5] (setting [8]), 0% in assay [6] (setting [8]) and 0% in [7] (setting [8]).
With `COc1ccc(Nc2nccc(NCCNC(=O)Nc3ccccc3F)n2)cc1` [GSK1379901], the “%Inh” value with ROCK1 (setting [8]) is 30%; in the assay with ROCK2 (setting [8]), 44%; in the assay on ROS1 (setting [8]) it was 24%; in assay [1] (setting [8]), 14%; in assay [2] it was 0%; in assay [3] (setting [8]), 14%. Moreover, the “%Inh” value was determined as 27% in [4] (setting [8]), 16% in assay [5] (setting [8]), 0% in [6] (setting [8]) and 1% in assay [7] (setting [8]).
Turning to `COc1ccc(CNC(=O)NC2CCN(c3ccnc(Nc4cc(OC)c(OC)c(OC)c4)n3)C2)cc1` (stereo not drawn) [GSK1379748], the “%Inh” value in the assay with ROCK1 (setting [8]) is reported as 20%; in the assay with ROCK2 (setting [8]), 31%; in the assay on ROS1 (setting [8]) it was 29%; in assay [1] (setting [8]), 0%; in assay [2], 0%; in assay [3] (setting [8]) it was 0%. Besides, the “%Inh” value is on record as 21% in assay [4] (setting [8]), 0% in assay [5] (setting [8]), 1% in assay [6] (setting [8]) and 3% in assay [7] (setting [8]).
Take `Fc1cc(Cl)ccc1Nc1ccnc2cc(I)ccc12` [GW551191]: the “%Inh” value in the assay on ROCK1 (setting [8]) came to 2%; with ROCK2 (setting [8]), 17%; in the assay with ROS1 (setting [8]), 0%; in assay [1] (setting [8]), 10%; in [2] it was 0%; in [3] (setting [8]), 13%. Further, the “%Inh” value in assay [4] (setting [8]) came to 0%; in assay [5] (setting [8]), 8%; in assay [6] (setting [8]) it was 50%; in [7] (setting [8]), 11%.
In the case of `COc1cccc(-c2cc(-c3c[nH]nc3-c3ccccn3)ccn2)c1` [GW680338], the “%Inh” value amounted to 0% in the assay with ROCK1 (setting [8]); 0% in the assay on ROCK2 (setting [8]); 0% with ROS1 (setting [8]); 18% in [1] (setting [8]); 0% in assay [2]; 0% in [3] (setting [8]). Further, the “%Inh” value in assay [4] (setting [8]) turned out to be 7%; in [5] (setting [8]) it was 0%; in assay [6] (setting [8]), 9%; in [7] (setting [8]) it was 0%.
On to `Cc1nnc(-c2ccc3occ(-c4ccc(S(C)=O)cc4)c3c2)[nH]1` (stereo not drawn), for which the “%Inh” value in the assay with ROCK1 (setting [8]) was determined as 20%; with ROCK2 (setting [8]), 0%; in the assay with ROS1 (setting [8]), 0%; in assay [1] (setting [8]) it was 0%; in [2], 11%; in assay [3] (setting [8]), 0%. The “%Inh” value was 15% in assay [4] (setting [8]), 9% in assay [5] (setting [8]), 33% in assay [6] (setting [8]) and 13% in assay [7] (setting [8]).
